# Assay results: the supplement of paper PMC6555819
# Tested on: PPARg:RXRa IVT, anti-PPARg (NR concentration 270 nM, RXRa partner concentration 90 nM)
# Assay: PBM binding z-score (relative to random genomic background probes); higher = stronger binding; sequences stand for … in GC…GCGATTGACAGCGTAGAATGAAGG
# Outline: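 Binding buffer was PBS pH 7.4 with 2% milk, 0.02% Triton X-100, 1 mM DTT, 0.2 mg/mL BSA and 0.4 mg/ml salmon testes DNA. In it, ligand-free nuclear receptor dimers were incubated 1 h on custom Agilent 4×180K protein-binding microarrays carrying double-stranded probes. Antibodies against each partner (one per run) detected binding, and z-scores were calculated against random background probes after regression normalization of scanned fluorescence.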
row,Sequence,PBM binding z-score
1,CGTCCAAGGTCAAGGTCGGTGAAAGAGACTCGAA,4.02
2,TCTTGTAGATCAATAGAGGTTCAGAAAGTGCGCT,0.382
3,CCTACTGGGCCAACGTCATTGATCAGTCAAAGCA,4
4,AGAACGAGGGCACGCAGAGTTGATAGCAGAGTAG,4.09
5,GCCTATAGGTAATACAAGGTGAAAGTCCGATTGT,1.53
6,TAGCCTAGGTCATTGGGCGAGTATAGTACGCATC,3.05
7,ACAGACAGGTGAGTGAAGGTAACTAAGCTGGACG,0.719
8,TTACCAAGTTGAGCTGAGGTCGTTGATCCAACTC,0.221
9,TGAGTGAGGTTAAAGATCAGGGAACGTGGCGTCG,1.91
10,CCTCGGAGGACTGAAGGTCAGAGCTGTCCGCTTT,-0.254
11,CCTACTGGGCCACGGTCATTGATCAGTCAAAGCA,5.29
12,GGAACGAGGACATTCGAGTTGATAGCATGGCGAT,0.192
13,CTACCAAGGAGAACAAGGTCGTTGATTACTATTC,0.269
14,TCGAGTAGGTTGGGGGCATTCAGAATGGCGTCGA,2.38
15,CCAGATAGGTGAAAGGTAACTCAGTCTGGTACGC,4.32
16,ACTCGGAGGACAAAGGCCAGAGCTACGCCAGTGA,-0.304
17,CAAACTAGGTCAAGTTCAAAGTCGGTTTGTGCCA,8.81
18,GTACCAAGGTGGATAGGTCGTTGATGAGTAGGCG,-0.0801
19,TCTGCTCGGTCAGTTGGTCAGCTAACGAGCTGCC,0.74
20,CATACAGTGTCAGCTAGGCCAGAGTAGGGACGGC,0.608

row,Sequence,PBM binding z-score
1,CGTCCAAGGACAAAGGTCAGTGAAGAGATGACGG,2.78
2,TCTATTACTTGATTAGGGCAACCGAAACAGCGGA,1.45
3,ACTATTAGTTGAGACGAGGACAACCGATAGGTTG,0.208
4,GGTATTAGTTGAAAGGGCAACCGAATGATTCTCG,1.67
5,CCGACTGGGGCAAGGGTACCATAACGCACAGCCA,3.6
6,CGTCCAAGGTCAGCAGGTCAGTGACAGCGACGTG,3.56
7,CAAGCTAGGTCACGAAAGGTCAAAGTCGAATGAC,6.14
8,TAGCCTAGGTCATGCGGGCCATTATAGTGTCGGC,2.84
9,CAAACTAGGTCACCGGAAGGTCAAAGACCGCATG,8.78
10,TCATATAGGTAAATGCTAGGTGAAAGCCCGATCT,2.73
11,CTCGAAAGGTCGTGCTCAGGCGAGTATACCAAAC,1.53
12,GCTAGTTGGTCAGTAAAAGTTCACACACCGGTCG,0.916
13,CCGACTGGGGCATAAGGTTACCTTAAGCCAGCCC,3.27
14,TAGCCTAGGTCATTCAGGGGCCAGTAAAGAAAGC,3.14
15,CATACTGGGTCAGCTAGGCCAGAGTAGGGACGGC,5.45
16,CAGCCTAGGTCAGTGCCAGTATAGGAGGAACGTT,1.05
17,TCTCGGAGGACACGAAAGGTCAGATCTCGACATC,1.5
18,CAAACTAGGTCAAAGGTCCAAGTCGAGCCAACCA,8.36
19,CAAACTAGGTCCAAGGTCAAAGTCGAGCCAACCA,4.91
